# Measured values published in PubChem BioAssay (NCATS).
# Values joined by “and” are separate entries in the source; they are usually repeats but may differ in a detail not shown here. Identical values can stand only once. Values without a mark were called inactive. Results filed as inconclusive are left out. The list shows a part of the results. Where a call stands in place of a potency, no number is given. Active and inactive are the calls of the source. Unless noted, calls come from the whole dose curve; as a rule, active = well fitted curve in the direction sought with a large enough effect; inconclusive = small, poorly fitted or top-dose-only effect, or another doubt; inactive = no such curve, though single readings can be large; an effect the other way counts as inactive or inconclusive.
# Assays:
# [1] = target: Fructose-bisphosphate aldolase (Giardia intestinalis (strain ATCC 50803 / WB clone C6)) (UniProt A8B2U2); experiment: qHTS Assay for Inhibitors of Fructose-1,6-bisphosphate Aldolase from Giardia Lamblia: Primary screen confirmation (AID 2787);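 note: aldolase product measured through coupled diaphorase step turning resazurin into fluorescent resorufin; nearly all actives have a fitted effect of over 45% in size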
# Method in brief: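 FBPA (40 nM in enzyme reagent, with 30 uM ZnCl2) was preincubated 10 min at RT with compound up to 57.5 uM final. Substrate plus coupled detection system was then added, and fluorescence (525/598 nm) was read after 20 min at RT.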
# [2] = target: Fructose-bisphosphate aldolase A (Oryctolagus cuniculus) (UniProt P00883); experiment: qHTS Assay for Inhibitors of Fructose-1,6-bisphosphate Aldolase from Giardia Lamblia: Rabbit FBPA Selectivity (AID 2794); note: nearly all actives have a fitted effect of over 60% in size
# Method in brief: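 Glyceraldehyde-3-phosphate-coupled detection measures rabbit Class I aldolase turnover via AmpLite Red fluorescence. Compounds (final up to 57.5 uM) preincubated 10 min; signal read 20 min post-substrate at RT.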
# [3] = qHTS Assay for Inhibitors of Fructose-1,6-bisphosphate Aldolase from Giardia Lamblia: Coupling assay counterscreen confirmation (AID 2795); note: nearly all actives have a fitted effect of over 55% in size
# Method in brief: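 Concentration-response counterscreen (up to 57.5 uM final) of aldolase-screen hits against coupling enzymes only. Substrate, coupling system and AmpLite Red were added after a 10 min RT preincubation; fluorescence was taken 20 min later at 525/598 nm.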
# [4] = qHTS Assay for Inhibitors of Fructose-1,6-bisphosphate Aldolase from Giardia Lamblia: Mammalian cellular toxicity (AID 2786);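 note: compound exposure lasted 48 h before reading; nearly all actives have a fitted effect of over 60% in size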
# Method in brief: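 CHO cells seeded at 250 cells/well with pin-tool-added compound, incubated 48 h at 37 °C, 5% CO2. Viability read as ATP content by ATPlite luminescence after 20 min.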
# [5] = target: DNA repair nuclease/redox regulator APEX1 (Homo sapiens) (UniProt P27695); experiment: Confirmation qHTS Assay for Inhibitors of the Human Apurinic/apyrimidinic Endonuclease 1 (APE1) (AID 2572);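 note: fluorescence gain from purified APE1 cutting a TAMRA/BHQ-2 THF abasic duplex; nearly all actives have a fitted effect of over 30% in size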
# Method in brief: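 Cleavage of a tetrahydrofuran abasic site in a 50 nM (final) TAMRA/BHQ-2 duplex was tracked by rising fluorescence, measured in kinetic mode; reaction progress computed from the first-to-third read difference.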
# [6] = target: Endonuclease 4 (Escherichia coli (strain K12)) (UniProt P0A6C1); experiment: Counterscreen for APE1 Inhibitors: qHTS Assay for Inhibitors of Endonuclease IV (AID 2565)
# Method in brief: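 Conditions: 2 nM enzyme, 50 nM TAMRA/BHQ-2 substrate, pH 7.5 Tris buffer with 2 mM MgCl2, RT. Compound preincubation 15 min; readout three fluorescence reads 60 s apart, third-minus-first.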
# [7] = target: DNA polymerase iota (Homo sapiens) (UniProt Q9UNA4); experiment: qHTS for Inhibitors of Polymerase Iota: Confirmatory Assay for Cherry-picked Compounds (AID 720496); settings: Pol iota primer extension, TAMRA/BHQ fluorescence; note: potency is the fitted concentration of half-maximal effect
# Method in brief: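 Enzyme (10 nM Pol iota) and compound sit together for 15 min at room temperature. Adding annealed primer/TAMRA-reporter/BHQ-2-template substrate, 50 nM final, starts the reaction, which is followed by fluorescence over 10 min.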
# [8] = target: DNA polymerase eta (Homo sapiens) (UniProt Q9Y253); experiment: qHTS for Inhibitors of Polymerase Eta: Confirmatory Assay for Cherry-picked Compounds (AID 720502); settings: Pol eta primer extension, TAMRA/BHQ fluorescence, 10 min; note: potency is the fitted concentration of half-maximal effect
# Method in brief: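 Pol eta 10 nM; substrate 50 nM final (unlabeled primer, TAMRA reporter, BHQ-2 template); preincub. 15 min RT; reads t=0 and t=10 min at ex525/em598.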
# [9] = qHTS Assay for Inhibitors of Fructose-1,6-bisphosphate Aldolase from Giardia Lamblia: Giardia lamblia growth inhibition (AID 2785); note: nearly all actives have a fitted effect of over 70% in size
# Method in brief: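 G. lamblia WB trophozoites (100 cells/well) were grown with compound at 37C for 48 h in modified TYI-S-33 medium, pH 7.0. Growth was measured by ATPlite luminescence after 20 min at room temperature.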
# [10] = target: Lysosomal acid glucosylceramidase (Homo sapiens) (UniProt P04062); experiment: Glucocerebrosidase-p2 (AID 348; in the data active = potency below about 10 µM; note: potency is the fitted concentration of half-maximal effect); settings: purified GBA, blue fluorogenic substrate, 40 min
# Method in brief: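 Normal human glucocerebrosidase (0.2 nM) with blue fluorogenic substrate (80 uM final) in citrate/phosphate pH 5.9 with 10mM sodium taurocholate, 0.01% tween-20; 40 min RT, NaOH/glycine stop; fluorescence Ex 365/Em 440; AC50 from a titration from 0.6 nM upwards.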
# [11] = AP1 Signaling Pathway (AID 357; active = well fitted curve in either direction with a large enough effect, not every such curve was filed as active;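 note: ME-180 reporter cells stimulated with EGF at its EC50 level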); settings: ME-180 AP-1-bla reporter, EGF-induced, beta-lactamase ratio, 5 h
# Method in brief: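 A ratiometric CCF4 readout (405 nm excitation; 460 and 530 nm emission) quantified AP-1-driven beta-lactamase in ME-180 cells after 5 h with compound and EC50 EGF; AC50 values were derived for activators and inhibitors.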
# [12] = target: Cytochrome P450 1A2 (Homo sapiens) (UniProt P05177); experiment: p450-cyp1a2 (AID 410; calls by dose curve)
# Method in brief: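 Luminescent demethylation readout: Luciferin-ME (100uM, equal to Km) turned over by 20nM CYP1A2 for 60 min at room temperature after NADPH regeneration addition, following 10 min compound preincubation. Normalization used 57 uM furafylline as full inhibition.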
# [13] = Stat Signaling Pathway (AID 446; active = well fitted curve in either direction with a large enough effect, not every such curve was filed as active;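 note: ME-180 cervical cancer cells given 40 pM IL-6 alongside compound; SIE-controlled beta-lactamase reporter measured as 460/530 nm FRET emission ratio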); settings: ME-180 (cervical carcinoma) SIE beta-lactamase reporter, IL-6 stimulated, 5 h
# Method in brief: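 Normalization used AC90 stimulation (300 pM IL-6) and AC90 inhibition (125 nM pan-JAK inhibitor at 40 pM IL-6). The underlying signal is SIE-driven beta-lactamase in ME-180 cells after 5 h IL-6 exposure with compound.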
# [14] = target: Glucocorticoid receptor (Homo sapiens) (UniProt P04150); experiment: GR-GFP Redistribution (AID 450;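 active = compounds whose dose series gives a full or clear partial fitted curve of increased nuclear translocation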; note: potency is the fitted concentration of half-maximal effect); settings: U2OS GR-GFP nuclear translocation, laser cytometry, 2 h
# [15] = target: Glucocorticoid receptor (Homo sapiens) (UniProt P04150); experiment: GR-EFC Redistribution (AID 451; calls by dose curve; note: potency is the fitted concentration of half-maximal effect); settings: CHO-K1 GR-EFC translocation, beta-gal luminescence, 2 h
# Method in brief: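 CHO-K1 cells expressing nuclear EA and GR-ED fragments of b-gal; compounds titrated up to 46 uM final, 2 h at 37 C. GR nuclear translocation read as complemented b-gal luminescence after 1 h RT detection.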
# [16] = target: Mitogen-activated protein kinase 10 (Mus musculus) (UniProt Q61831); experiment: JNK3 AlphaScreen Assay (AID 530; active = well fitted curve in either direction with a large enough effect, not every such curve was filed as active;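 note: kinase came from lysate of stimulated human HepG2 cells; signal reports phosphorylation of biotinylated GST-cJun 1-79 at Ser73 with 10 µM ATP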)
# Method in brief: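 Activity was read by AlphaScreen after JNK3-containing HepG2 lysate (cytokine pre-activated) phosphorylated biotinylated GST-cJun with 10 uM ATP at room temperature. Phospho-Ser73 cJun antibody with Protein-A acceptor beads provided detection.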
# [17] = target: 3',5'-cyclic-AMP phosphodiesterase 4B (Homo sapiens) (UniProt Q07343); experiment: qHTS Assay for Inhibitors of PDE-IV (AID 607; active = well fitted activation curve with a large enough effect in the main read-out, with a control signal flat, not every such curve was filed as active)
# Method in brief: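 HEK293 ACTOne cells with CNG channel (1000/well), endogenous PDE4; membrane potential dye, compounds up to 22.9 uM final. Fluorescence Ex 535/Em 590; RO 20-1724 (100 uM final) as reference.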
# [18] = target: Cytochrome P450 3A4 (Homo sapiens) (UniProt P08684); experiment: qHTS Assay for Inhibitors and Substrates of Cytochrome P450 3A4 (AID 884); note: nearly all actives have a fitted effect of over 50% in size
# Method in brief: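 Luminescent readout of luciferin produced by CYP3A4 (20 nM) dealkylation of Luciferin-PPXE, 25 uM (its KM). NADPH-driven reaction ran 60 min at RT after 10 min compound preincubation; data scaled to 57 uM ketoconazole as 100% inhibition.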
# [19] = target: Cytochrome P450 2D6 (Homo sapiens) (UniProt P10635); experiment: qHTS Assay for Inhibitors and Substrates of Cytochrome P450 2D6 (AID 891);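 note: luciferin methyl ether substrate demethylated by CYP2D6 with NADPH regeneration; nearly all actives have a fitted effect of over 60% in size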
# Method in brief: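 Luminescent read-out of luciferin formed by 5 nM human CYP2D6 demethylating 30 uM Luciferin-ME EGE (Km level) over 60 min at room temperature after NADPH regeneration addition. Data normalized to full inhibition by 1.43 uM quinidine.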
# [20] = target: Cytochrome P450 2C19 (Homo sapiens) (UniProt P33261); experiment: qHTS Assay for Inhibitors and Substrates of Cytochrome P450 2C19 (AID 899); note: nearly all actives have a fitted effect of over 60% in size
# Method in brief: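 Luminescent read-out of luciferin formed from Luciferin-H EGE (10uM, equal to KM). Enzyme 5nM in 50mM KPO4; compound added, 10 min at 37C, then NADPH regenerating system for 60 min at 37C. Full inhibition defined by 57uM ketoconazole.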
# [21] = target: Ubiquitin carboxyl-terminal hydrolase 1 (Homo sapiens) (UniProt O94782); experiment: Inhibitors of USP1/UAF1: Pilot qHTS (AID 504865);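 note: rhodamine fluorescence freed from ubiquitin-rhodamine substrate followed over time; top concentration of the series differs between compounds; nearly all actives have a fitted effect of over 35% in size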
# Method in brief: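 Kinetic fluorescence assay: 1nM USP1/UAF1, 15 min compound preincubation, then 150nM Ub-Rho; 480/540 nm.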
# Glucocorticoid receptor (Homo sapiens), sequence (P04150 whole entry, looked up, the tested form may be a part): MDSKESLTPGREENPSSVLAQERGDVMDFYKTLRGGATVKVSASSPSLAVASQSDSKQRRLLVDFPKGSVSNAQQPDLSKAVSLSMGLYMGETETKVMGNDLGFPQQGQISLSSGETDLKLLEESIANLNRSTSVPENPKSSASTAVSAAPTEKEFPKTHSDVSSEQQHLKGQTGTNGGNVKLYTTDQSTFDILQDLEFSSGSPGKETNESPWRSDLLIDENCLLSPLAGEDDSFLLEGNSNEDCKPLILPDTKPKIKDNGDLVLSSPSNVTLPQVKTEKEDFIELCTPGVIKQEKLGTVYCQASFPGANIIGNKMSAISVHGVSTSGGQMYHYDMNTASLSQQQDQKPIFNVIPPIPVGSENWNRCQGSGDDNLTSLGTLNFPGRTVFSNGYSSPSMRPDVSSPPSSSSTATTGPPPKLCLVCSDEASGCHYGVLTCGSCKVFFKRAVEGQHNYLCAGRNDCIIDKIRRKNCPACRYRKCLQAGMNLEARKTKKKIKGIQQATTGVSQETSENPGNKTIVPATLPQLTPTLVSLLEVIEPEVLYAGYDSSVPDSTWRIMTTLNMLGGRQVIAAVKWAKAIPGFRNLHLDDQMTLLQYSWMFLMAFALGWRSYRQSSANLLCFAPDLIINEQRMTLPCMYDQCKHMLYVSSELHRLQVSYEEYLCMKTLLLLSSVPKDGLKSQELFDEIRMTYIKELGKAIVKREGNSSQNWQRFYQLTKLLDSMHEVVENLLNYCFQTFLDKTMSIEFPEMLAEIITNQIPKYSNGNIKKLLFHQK
# Fructose-bisphosphate aldolase (Giardia intestinalis (strain ATCC 50803 / WB clone C6)), sequence (A8B2U2 whole entry, looked up): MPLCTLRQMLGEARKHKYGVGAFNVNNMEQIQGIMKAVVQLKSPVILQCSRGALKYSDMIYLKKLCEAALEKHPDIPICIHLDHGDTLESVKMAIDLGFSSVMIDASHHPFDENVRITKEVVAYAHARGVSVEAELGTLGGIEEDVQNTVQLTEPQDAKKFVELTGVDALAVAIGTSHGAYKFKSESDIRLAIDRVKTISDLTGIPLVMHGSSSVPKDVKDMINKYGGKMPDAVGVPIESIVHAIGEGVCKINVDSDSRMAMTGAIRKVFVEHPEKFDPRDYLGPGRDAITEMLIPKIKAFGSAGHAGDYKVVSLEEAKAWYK
# Cytochrome P450 1A2 (Homo sapiens), sequence (P05177 whole entry, looked up): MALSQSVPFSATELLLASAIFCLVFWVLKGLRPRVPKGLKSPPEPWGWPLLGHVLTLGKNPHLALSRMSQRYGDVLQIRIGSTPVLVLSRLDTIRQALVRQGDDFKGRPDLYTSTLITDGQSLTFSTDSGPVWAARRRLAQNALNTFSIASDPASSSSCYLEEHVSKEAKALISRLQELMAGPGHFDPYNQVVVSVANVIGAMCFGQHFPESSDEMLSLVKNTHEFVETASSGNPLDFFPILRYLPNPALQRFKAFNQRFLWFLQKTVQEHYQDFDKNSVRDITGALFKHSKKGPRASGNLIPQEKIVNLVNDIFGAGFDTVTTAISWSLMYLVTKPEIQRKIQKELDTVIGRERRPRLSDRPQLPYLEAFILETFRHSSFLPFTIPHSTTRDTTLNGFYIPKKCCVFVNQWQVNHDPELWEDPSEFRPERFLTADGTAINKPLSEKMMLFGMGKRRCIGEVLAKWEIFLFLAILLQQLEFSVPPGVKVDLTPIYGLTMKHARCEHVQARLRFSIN
# Cytochrome P450 2C19 (Homo sapiens), sequence (P33261 whole entry, looked up): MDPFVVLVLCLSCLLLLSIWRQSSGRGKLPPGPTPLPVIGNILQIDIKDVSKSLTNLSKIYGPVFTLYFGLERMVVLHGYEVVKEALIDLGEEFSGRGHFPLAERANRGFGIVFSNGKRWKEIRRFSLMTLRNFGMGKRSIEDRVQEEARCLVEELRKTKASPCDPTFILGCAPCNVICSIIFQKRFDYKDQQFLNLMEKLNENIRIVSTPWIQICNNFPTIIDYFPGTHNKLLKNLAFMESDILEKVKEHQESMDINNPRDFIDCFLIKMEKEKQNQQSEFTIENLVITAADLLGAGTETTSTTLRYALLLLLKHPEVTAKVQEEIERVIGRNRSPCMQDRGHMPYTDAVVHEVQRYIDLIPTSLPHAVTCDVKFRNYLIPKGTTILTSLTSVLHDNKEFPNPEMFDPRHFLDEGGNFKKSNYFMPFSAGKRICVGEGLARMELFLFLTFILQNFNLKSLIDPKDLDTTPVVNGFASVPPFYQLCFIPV
# Cytochrome P450 2D6 (Homo sapiens), sequence (P10635 whole entry, looked up): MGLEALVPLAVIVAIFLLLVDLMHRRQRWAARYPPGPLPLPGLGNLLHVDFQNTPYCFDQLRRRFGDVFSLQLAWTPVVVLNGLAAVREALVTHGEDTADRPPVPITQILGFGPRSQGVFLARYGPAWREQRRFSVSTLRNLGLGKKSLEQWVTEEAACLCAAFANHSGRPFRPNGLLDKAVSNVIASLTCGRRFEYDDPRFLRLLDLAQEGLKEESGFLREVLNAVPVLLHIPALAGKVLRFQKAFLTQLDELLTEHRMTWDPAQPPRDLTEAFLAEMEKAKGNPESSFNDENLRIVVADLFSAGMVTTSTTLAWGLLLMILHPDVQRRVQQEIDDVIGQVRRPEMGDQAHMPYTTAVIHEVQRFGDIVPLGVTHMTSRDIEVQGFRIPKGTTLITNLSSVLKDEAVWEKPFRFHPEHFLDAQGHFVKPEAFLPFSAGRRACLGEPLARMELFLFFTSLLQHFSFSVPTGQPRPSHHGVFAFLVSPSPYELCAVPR
# Fructose-bisphosphate aldolase A (Oryctolagus cuniculus), sequence (P00883 whole entry, looked up): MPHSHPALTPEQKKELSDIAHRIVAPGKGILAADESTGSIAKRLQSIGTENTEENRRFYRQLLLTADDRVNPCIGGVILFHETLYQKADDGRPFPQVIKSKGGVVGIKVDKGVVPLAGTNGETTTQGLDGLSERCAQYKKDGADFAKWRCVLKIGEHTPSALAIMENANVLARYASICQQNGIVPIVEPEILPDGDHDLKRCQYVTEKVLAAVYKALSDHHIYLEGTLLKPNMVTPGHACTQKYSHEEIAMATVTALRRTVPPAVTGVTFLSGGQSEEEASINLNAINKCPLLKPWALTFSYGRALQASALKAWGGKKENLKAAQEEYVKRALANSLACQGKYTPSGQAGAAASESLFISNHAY
# DNA polymerase iota (Homo sapiens), sequence (Q9UNA4 whole entry, looked up): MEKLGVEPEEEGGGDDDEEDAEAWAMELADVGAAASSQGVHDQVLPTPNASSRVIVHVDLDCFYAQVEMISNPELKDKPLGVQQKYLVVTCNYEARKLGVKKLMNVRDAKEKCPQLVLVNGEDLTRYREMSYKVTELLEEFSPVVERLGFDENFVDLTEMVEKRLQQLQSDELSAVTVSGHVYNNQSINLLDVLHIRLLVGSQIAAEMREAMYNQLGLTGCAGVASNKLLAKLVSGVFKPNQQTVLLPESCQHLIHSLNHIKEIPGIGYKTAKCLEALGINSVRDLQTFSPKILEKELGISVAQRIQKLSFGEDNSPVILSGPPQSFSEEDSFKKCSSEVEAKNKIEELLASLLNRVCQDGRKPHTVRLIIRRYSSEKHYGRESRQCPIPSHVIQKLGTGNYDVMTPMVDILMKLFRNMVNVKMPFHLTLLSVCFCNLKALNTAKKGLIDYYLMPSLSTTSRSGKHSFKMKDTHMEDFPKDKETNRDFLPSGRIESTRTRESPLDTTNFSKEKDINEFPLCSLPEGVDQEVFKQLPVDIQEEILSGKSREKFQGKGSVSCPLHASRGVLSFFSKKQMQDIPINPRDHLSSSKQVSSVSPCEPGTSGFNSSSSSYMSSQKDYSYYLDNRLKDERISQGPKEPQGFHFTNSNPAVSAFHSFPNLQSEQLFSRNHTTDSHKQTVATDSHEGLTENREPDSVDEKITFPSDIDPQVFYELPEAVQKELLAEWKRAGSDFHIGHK
# 3',5'-cyclic-AMP phosphodiesterase 4B (Homo sapiens), sequence (Q07343 whole entry, looked up): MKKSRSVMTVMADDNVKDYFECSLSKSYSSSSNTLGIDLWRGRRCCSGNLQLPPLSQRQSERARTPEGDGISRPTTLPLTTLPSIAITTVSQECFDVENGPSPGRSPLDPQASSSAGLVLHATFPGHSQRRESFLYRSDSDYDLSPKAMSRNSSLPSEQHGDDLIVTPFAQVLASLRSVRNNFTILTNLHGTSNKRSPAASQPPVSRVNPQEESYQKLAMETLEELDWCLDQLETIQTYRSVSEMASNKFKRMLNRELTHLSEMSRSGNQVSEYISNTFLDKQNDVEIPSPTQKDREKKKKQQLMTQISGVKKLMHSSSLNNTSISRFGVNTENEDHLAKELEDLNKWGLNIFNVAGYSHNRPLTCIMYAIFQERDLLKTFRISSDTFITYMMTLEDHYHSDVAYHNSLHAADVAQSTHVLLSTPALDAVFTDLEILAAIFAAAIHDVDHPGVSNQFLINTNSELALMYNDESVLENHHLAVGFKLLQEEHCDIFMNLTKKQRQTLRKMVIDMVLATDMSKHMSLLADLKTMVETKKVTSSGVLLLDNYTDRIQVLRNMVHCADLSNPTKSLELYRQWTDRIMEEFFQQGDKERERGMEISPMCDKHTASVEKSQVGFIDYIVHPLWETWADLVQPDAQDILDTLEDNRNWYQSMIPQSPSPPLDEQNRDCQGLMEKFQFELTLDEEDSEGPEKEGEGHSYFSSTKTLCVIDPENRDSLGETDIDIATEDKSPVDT
# Lysosomal acid glucosylceramidase (Homo sapiens), sequence (P04062 whole entry, looked up): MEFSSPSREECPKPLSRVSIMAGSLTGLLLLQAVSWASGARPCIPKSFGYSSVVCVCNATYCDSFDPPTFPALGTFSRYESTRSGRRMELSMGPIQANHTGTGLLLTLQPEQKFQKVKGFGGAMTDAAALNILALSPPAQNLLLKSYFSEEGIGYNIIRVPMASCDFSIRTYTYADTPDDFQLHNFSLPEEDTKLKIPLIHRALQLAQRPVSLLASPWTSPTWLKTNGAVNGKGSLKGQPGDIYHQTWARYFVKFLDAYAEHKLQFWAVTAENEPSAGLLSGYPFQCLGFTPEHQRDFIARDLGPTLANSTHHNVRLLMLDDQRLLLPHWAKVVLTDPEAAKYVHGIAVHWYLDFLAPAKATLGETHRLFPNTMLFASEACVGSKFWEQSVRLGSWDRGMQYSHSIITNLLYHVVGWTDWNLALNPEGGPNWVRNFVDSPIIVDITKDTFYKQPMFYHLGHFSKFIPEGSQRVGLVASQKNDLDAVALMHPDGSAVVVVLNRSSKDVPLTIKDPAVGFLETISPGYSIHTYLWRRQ
structure (smiles),measurement,setting,value
Cc1nc2ccc(NC(=S)N3CCC(C)CC3)cc2nc1C,outcome,[1],inactive
same,outcome,[2],inactive
same,outcome,[3],inactive
CCS(=O)(=O)c1cc([N+](=O)[O-])c(Sc2ccccc2N)s1,Potency,[4],inactive
same,outcome,[1],inactive
Cc1cccc(C)c1OCCN1CCOCC1,Potency,[4],inactive
same,outcome,[1],inactive
Cc1ccc(OCCCCc2c(C)n[nH]c2C)cc1,Potency,[4],inactive
same,outcome,[1],inactive
same,outcome,[2],inactive
same,outcome,[3],inactive
CCOCN(C(=O)Cn1c(C(C)O)nc2ccccc21)c1c(C)cccc1CC (configuration not stated),Potency,[5],inactive
Cc1nc(N2CCOCC2)sc1C(=O)NN,Potency,[4],inactive
COc1cc([C@H](Cc2ccccc2)NC(C)=O)oc(=O)c1,outcome,[6],inactive
same,Potency,[7],37.7 µM (active)
same,Potency,[8],23.9 µM (active)
CC(C)(c1ccccc1)c1ccc(OCCN2CCCC2)cc1,outcome,[1],inactive
O=C(NC(=S)Nc1ncccn1)c1ccccc1Br,Potency,[9],inactive
same,Potency,[4],inactive
CN1C(=O)/C(=C\c2ccc(-c3ccccc3)o2)SC1=S,Potency,[9],inactive
CC1CCCN(S(=O)(=O)c2ccc(C(=O)Nc3nnc(-c4ccncc4)o3)cc2)C1 (configuration not stated),outcome,[1],inactive
same,outcome,[3],inactive
Cc1ccc(S(=O)(=O)NNC(=S)NC(C)(C)C)cc1,outcome,[3],inactive
COc1ccc2cc1Oc1ccc(cc1)C[C@H]1c3cc(c(OC)cc3CCN1C)Oc1c(OC)c(OC)cc3c1[C@@H](C2)N(C)CC3,Potency,[10],> 11.4 µM
same,"activity change, negative = inhibition",[11]; at 7.69 µM (top of the series),-3.56%
same,"activity change, negative = inhibition",[11]; at 17.2 µM (top of the series),-5.15%
same,Potency,[12],inactive
same,"activity, negative = inhibition",[13]; at 7.69 µM (top of the series),-1.58%
same,"activity, negative = inhibition",[13]; at 17.2 µM (top of the series),-5.25%
same,Potency,[14],> 20.6 µM and > 46 µM
same,Potency,[15],> 20.6 µM and > 46 µM and > 9.22 µM
same,Potency,[16],inactive
same,Potency,[17],inactive
same,Potency,[18],inactive
same,Potency,[19],inactive
same,Potency,[20],inactive
same,Potency,[21],inactive
